High-throughput results (PubChem BioAssay)
Sm TGR inh – blocks Schistosoma mansoni thioredoxin glutathione reductase. Potency, µM (top dose mostly 114 µM), hits mostly inhibitors. 360,000 tested, 3% active. purified TGR, DTNB reduction, TNB absorbance 405 nm; also: nearly all actives have a fitted effect of over 60% in size
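Kinetic colorimetric format: TGR-catalysed, NADPH-driven DTNB reduction monitored via TNB absorbance. Enzyme dispensed at 20 nM; compound exposure 15 min at room temperature before reaction start.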
LmPK inh – blocks Leishmania mexicana pyruvate kinase activity; 290,000 tested, 0.37% active; Potency, µM (titrated, usually from 57.5 µM), hits mostly inhibitors; Q27686; purified LmPK, Kinase-Glo ATP luminescence, 1 h; AID 1721
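In 50 mM imidazole pH 7.2 with 7 mM MgCl2, LmPK (0.1 nM) turned over PEP (0.5 mM) and ADP (0.1 mM) for 1 h at room temperature. Luciferase read-out of ATP.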
Tb PYK inh – inhibitors of Trypanosoma brucei pyruvate kinase | 410,000 tested, 0.12% active | TbPYK enzyme, Kinase-Glo Plus ATP luminescence, 45 min | AID 624173 | Potency, µM (titrated, usually from 76.8 µM), hits mostly inhibitors; also: nearly all actives have a fitted effect of over 50% in size
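Readout: single end-point luminescence (Kinase-Glo Plus, 10 min). Reaction conditions were TbPYK/substrate plus 130 uM ADP, 45 min at RT, pH 7.2 TEA buffer. No-enzyme wells served as controls, and data were normalized before concentration-response fitting.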
Cycloheximide cs – affects cycloheximide protein synthesis inhibition readout, counter-screen | 300,000 tested, 12% active | cell reporter, cycloheximide protein synthesis inhibition counterscreen | AID 2314 | max response, %; in the data active = max response mostly above about 13%, no sharp cut-off; inactive = mostly below about 14%; also: read at 38.3 µM for the half of the compounds with a filed dose
Shiga inhibitor – inhibitors of Shiga toxin in Vero cells; Vero cells, Shiga toxin protein synthesis inhibition reporter; inhibition, % at 38.7 µM; 290,000 tested, 9.2% active; AID 2315; in the data active = inhibition mostly above about 28%, no sharp cut-off; inactive = mostly below about 43%
FBPA Giardia inh – Giardia lamblia aldolase inhibition; A8B2U2; purified Giardia FBPA; 290,000 tested, 0.71% active; Potency, µM (doses to about 59.6 µM), actives largely listed as inhibitors; also: nearly all actives have a fitted effect of over 55% in size
Target sequence (A8B2U2 whole entry, looked up): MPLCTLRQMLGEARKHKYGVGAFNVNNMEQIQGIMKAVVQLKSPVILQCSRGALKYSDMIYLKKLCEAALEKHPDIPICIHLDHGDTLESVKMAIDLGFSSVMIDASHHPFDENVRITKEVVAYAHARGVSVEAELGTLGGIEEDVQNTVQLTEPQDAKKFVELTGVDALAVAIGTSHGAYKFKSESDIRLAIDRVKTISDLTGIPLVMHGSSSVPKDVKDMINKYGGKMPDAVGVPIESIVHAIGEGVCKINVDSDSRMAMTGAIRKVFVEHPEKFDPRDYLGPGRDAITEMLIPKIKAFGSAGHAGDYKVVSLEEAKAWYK
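40 nM FBPA preincubated 10 min at RT with compound (up to 57.5 uM final), then substrate plus GAPDH/TPI/NAD/arsenate coupling and diaphorase/resazurin added. Fluorescence read after 20 min at RT, 525/598 nm.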
Hits are given with their value; 0 = inactive; ? = inconclusive; - = no result given; [ ] = dose if it differs, or a comment. Shown is part of a subset that was picked to be rich in hits. Unless noted, calls follow the shape of the dose curve; as a rule, active = well fitted curve in the direction sought with a large enough effect; inconclusive = small, poorly fitted or top-dose-only effect, or another doubt; inactive = no such curve, though single readings can be large; an effect the other way counts as inactive or inconclusive.

SMILES	Sm TGR inh	LmPK inh	Tb PYK inh	Cycloheximide cs	Shiga inhibitor	FBPA Giardia inh
Cc1cc(C)c2c(=O)n(CC(=O)Nc3ccc(Cl)cc3)sc2n1	?	0	?	0	0	0
CC(C)(C)OC(=O)NCCc1onc(-c2cccc([N+](=O)[O-])c2)c1C(=O)O	-	-	0	-	-	-
CCCCN(Cc1ccco1)S(=O)(=O)c1csc(C(N)=O)c1	?	0	0	0	0	0
Cc1oc(C)c2c(=O)ccc3c(c12)OC(N)=C(C#N)C3c1ccc(F)cc1 (stereo unspecified)	17.8µM	0	0	0	0	5.62µM
Cc1ccc(-c2nnc(NC3CCCC3)s2)cc1	0	0	0	54	53	0
N/C(=N/OC(=O)c1ccccc1Cl)c1ncc([N+](=O)[O-])s1	?	0	0	35.0	68.5	0
c1cc(-c2cccs2)nc(-c2cccs2)c1	0	0	0	46	53	0
COc1ccc(OC)c(NC(=O)CSC2=Nc3ccccc3C3=NC(CC(=O)NCc4ccc5c(c4)OCO5)C(=O)N23)c1 (stereo unspecified)	0	-	0	-	-	-
Cc1ccc2nc(-c3ccc(Cl)c(NC(=O)c4cccc([N+](=O)[O-])c4C)c3)oc2c1	0	-	0	-	-	-
O=[N+]([O-])c1ccc(Nc2ccc3ccccc3c2)nc1	0	0	0	45	89	0
CCOc1ccc2[nH]c3c(NCCN(CC)CC)ncnc3c2c1	0	0	0	0	0	0
COc1ccc(Nc2ncnc3ccccc23)cc1	0	0	0	29.7	71.2	0
Cc1occc1C(=O)Nc1ccc(S(=O)(=O)N2CCCC2)cc1	0	0	0	0	29.0	0
Cc1ccc(-c2noc(CCC(=O)N3CCN(c4cc(C)ccc4C)CC3)n2)cc1	-	-	0	-	-	-
Cc1cc(C)n(CC(O)COc2ccc(Cl)cc2)n1 (stereo unspecified)	0	0	0	0	-	0
CC(=O)c1cccc(NC(=O)NCCc2c[nH]c3ccccc23)c1	0	0	0	12.0	0	0
Oc1ccc(Cl)cc1C1=Nc2ccccc2N=C(c2ccco2)C1	0	0	0	0	0	0
CC(C)CC(CC(C)C)=NNC(=O)c1ccc2c(c1)OCO2	0	0	0	51.9	73.7	0
COC(=O)[C@@H](NC(=O)N1CCc2nc(-c3ccccc3)c3c(c2C1)CO[C@@H](C)C3)C(C)C	-	0[11.5 µM]	-	-	-	0[12.9 µM]
Cc1[nH]n(-c2ccccc2)c(=O)c1C=NCC1CCCO1 (stereo unspecified)	0	0	0	23	49	0
Nc1nc(SCc2ccccc2)[nH]c(=O)c1-c1ccccc1	0	0	0	67	121	0
NC(=O)/C(=C/c1ccco1)NC(=O)/C=C/c1ccccc1	?	0	0	0	0	0
COc1cccc(-n2nnnc2SCC(=O)Nc2ccc3c(c2)OCCO3)c1	0	0	0	0	0	0
Cc1ccc(NC(=O)c2cccc(S(C)(=O)=O)c2)cc1	0	0	0	33	97	0
CCCCOc1ccc(C(O)(CCN2CCOCC2)c2ccccc2)cc1 (stereo unspecified)	14µM	0	0	0	0	0
SMILES	Sm TGR inh	LmPK inh	Tb PYK inh	Cycloheximide cs	Shiga inhibitor	FBPA Giardia inh
CC1(Cc2ccccc2Cl)C(=O)Nc2ccc(OC(F)(F)F)cc21 (stereo unspecified)	-	-	0	-	-	-
COC(=O)c1ccc2nc(C)cc(Nc3ccc(N(C)C)cc3)c2c1	0	0	0	0	0	0
COc1ccc2[nH]cc(CCNc3ncnc4ccc(-c5ccc6c(c5)OCO6)cc34)c2c1	-	-	-	-	-	0
Fc1ccccc1NC(=S)NCCc1ccc(Cl)cc1	?	0	0	53.5	73.9	-
CC(=O)Oc1ccc2cc(-c3ccccc3)c(=O)oc2c1	0	?	0	34.4	53.1	0
COc1ccc(S(=O)(=O)NC(=O)C2(C)CCN2C(=O)C2(c3ccccc3)CC2)cc1 (stereo unspecified)	-	-	0	-	-	-
Cc1cc(=O)oc(C)c1C(=O)Nc1ccc2ncccc2c1	0	0	0	0	0	0
COc1ccc(C2=NS(=O)(=O)N(C)C(C(=O)N3CCC(C(N)=O)CC3)=C2)cc1	0	0	0	0	0	0
CCOC(=O)c1[nH]c2ccccc2c1NC(=O)Nc1ccc(OC)cc1	0	0	0	9.9	0	0
CC(C)(C)OC(=O)N1CCC[C@@H]1C(=O)N1CCC(C(=O)O)CC1	0	0	0	0	0	0
Cc1ccc(NC(=O)/C=C/c2ccccc2)c(Br)c1	0	-	0	-	-	-
CC(C)c1ccc2oc(-c3ccc(NC(=O)c4ncn[nH]4)cc3)nc2c1	0	0	0	49	86	0
CCCn1nnc(NC(=O)/C=C/c2cc(Br)ccc2OC)n1	0	0	0	0	0	0
CCSc1oc(-c2ccco2)nc1S(=O)(=O)c1ccc(F)cc1	14.1µM	0	0	0	0	?
CCOc1ccc(CN2CCNC(=O)C2CC(=O)NCCC2=CCCCC2)cc1 (stereo unspecified)	0	0	0	0	0	0
CCOc1ccc(N=NC2C(=O)N(C(N)=S)N=C2C)cc1 (stereo unspecified)	?	0	0	28	-	?
CN(C)c1ccc(CNC(=O)C2CCN(C(=O)c3ccc(-n4ccc5ccccc54)s3)CC2)cc1	0	-	0	-	-	-
CC1=NN(C(N)=S)C(=O)C1N=Nc1ccc([N+](=O)[O-])cc1 (stereo unspecified)	0	0	0	53	39	?
COc1ccccc1CNc1nc(C)c(C(=O)N(C)C)s1	0	0	0	0	0	0
CC1(C)OC2CC3C4CC(F)C5=CC(=O)CC[C@@]5(C)C4C(O)C[C@@]3(C)[C@]2(C(=O)CO)O1 (stereo partly specified)	-	-	-	-	-	0
CCOC(=O)C1=C(CN2CCN(c3ccc(C)cc3C)CC2)NC(=O)NC1c1ccc(OC)cc1 (stereo unspecified)	0	-	0	-	-	-
C=CCNC(=S)N/N=C/c1ccc(-c2ccc(OC)cc2)o1	-	0	0	0	0	0
CCOC(=O)[C@@H]1[C@H]2COc3ccc(Br)cc3[C@@H]2N2C(=O)N(c3ccc(OC)cc3)C(=O)[C@@]12C	-	-	0	-	-	-
Cc1cccc(NC(=O)c2ccc3nc(N4CCOCC4)sc3c2)c1C	0	0	0	0	15.9	0
COc1ccc(NC(=O)c2cc(-c3ccccc3OC)on2)cc1	0	0	0	19.4	88.5	0
COc1ccccc1NC(=O)Nc1ccc(Cc2ccncc2)cc1	0	0	0	0	50	0
COC(=O)CCCC1=CC2=C(c3ccccc3)C(=O)C(C)(OC(=O)C3CCCC3)C(=O)C2=CN1CCCCO (stereo unspecified)	0	0[11.5 µM]	0	0	0	?
Cc1noc(C)c1CSc1nc2ccccc2[nH]1	0	0	0	0	0	0
